SRC2 TRFRET art: TR-FRET signal artefacts, primary screen, artefact control for PPARgamma SRC-2 agonist project, biochemical. TR-FRET artefact counter-screen; stronger effect = higher value. TR-FRET ratio at 8 µM. actives 0.4% (n = 200,000). AID 1049, 2008
SRC1 TRFRET art: TR-FRET detection interference compounds, primary screen, artefact control for PPARgamma SRC-1 recruitment agonists, biochemical, TR-FRET emission ratio; TR-FRET ratio at 8 µM; TR-FRET detection artefact counter-screen; stronger effect = higher value; AID 1051, 2008; actives 0.34% (n = 99,000); in the data active = TR-FRET ratio above about 2300
SRC3 TRFRET art: TR-FRET detection interference compounds, artefact control for PPARgamma SRC-3 recruitment agonists, biochemical, TR-FRET ratio | TR-FRET artefact counter-screen, PPARgamma/SRC-3 format; stronger effect = higher value | AID 1048, 2008 | actives 0.39% (n = 99,000) | TR-FRET ratio at 8 µM
PPARg SRC3 recr: PPARgamma agonists recruiting SRC-3 coactivator, primary screen, biochemical | AID 731, 2007 | activation, % at 8 µM | actives 0.26% (n = 200,000) | biochemical PPARgamma/SRC-3 coactivator recruitment assay; in the data active = activation above about 23%;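 also: 0% = DMSO and 100% = reference agonist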
Target sequence (P37231 whole entry, looked up): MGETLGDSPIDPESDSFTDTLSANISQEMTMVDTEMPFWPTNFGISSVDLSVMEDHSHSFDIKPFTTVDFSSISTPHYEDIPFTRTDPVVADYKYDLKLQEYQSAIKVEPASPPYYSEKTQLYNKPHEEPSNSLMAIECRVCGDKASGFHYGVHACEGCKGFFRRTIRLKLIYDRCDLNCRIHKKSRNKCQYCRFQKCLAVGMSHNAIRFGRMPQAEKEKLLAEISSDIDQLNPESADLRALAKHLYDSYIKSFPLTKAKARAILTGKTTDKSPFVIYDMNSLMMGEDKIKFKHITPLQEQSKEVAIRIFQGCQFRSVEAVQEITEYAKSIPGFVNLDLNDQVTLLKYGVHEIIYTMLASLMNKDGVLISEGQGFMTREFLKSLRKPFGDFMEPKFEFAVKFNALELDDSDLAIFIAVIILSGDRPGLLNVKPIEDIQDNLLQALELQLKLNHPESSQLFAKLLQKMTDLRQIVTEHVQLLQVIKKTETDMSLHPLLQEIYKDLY
PPARg SRC2 recr: agonists of PPARg-SRC-2 recruitment, primary screen, biochemical, HTS | Peroxisome proliferator-activated receptor gamma (Homo sapiens), P37231 | PPARgamma LBD-SRC-2 recruitment | activation, % at 8 µM | actives 0.34% (n = 200,000); in the data active = activation above about 22%;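 also: 0% = vehicle and 100% = reference agonist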
PPARg SRC-1 ag: PPARgamma agonists recruiting SRC-1 coactivator, primary screen, biochemical; PPARgamma-SRC-1 coactivator recruitment biochemical assay; AID 631, 2007; Peroxisome proliferator-activated receptor gamma (Homo sapiens), P37231; activation, % at 8 µM; actives 0.41% (n = 200,000); in the data active = activation above about 19%;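 also: 0% = DMSO and 100% = reference agonist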
The depositor's hits bear a star; . = no result given. A selection: hits, their analogues and other compounds. The true share with any hit is near 0.9%. Rule as the data show it, unless noted: active = TR-FRET ratio above about 2000; inactive = the rest.

SMILES	SRC2 TRFRET art	SRC1 TRFRET art	SRC3 TRFRET art	PPARg SRC3 recr	PPARg SRC2 recr	PPARg SRC-1 ag
CCc1ccc(NC(=O)C(=O)NCc2ccccn2)cc1	1554	1652	1538	1	0	-1
Cc1ccc2nc(SC(C)C(=O)Nc3cccc([N+](=O)[O-])c3)[nH]c2c1 (configuration not stated)	1664	1631	1621	1	3	0
CN1/C(=C\C(=O)COc2ccc3c(c2)OCO3)C(C)(C)c2ccccc21	2258*	.	.	0	-4	9
CCOCCn1c(=NC(=O)c2cc(Cl)sc2Cl)sc2cc(S(N)(=O)=O)ccc21	1600	1763	4758*	30*	-2	7
Cc1sc(NC(=O)Cc2ccc3c(c2)OCO3)nc1-c1ccc2c(c1)CCN2C(=O)c1cccc(F)c1	1658	1641	1615	2	7	-1
O=C(NC(=S)Nc1cc([N+](=O)[O-])ccc1O)c1cccnc1	1685	1760	1454	-4	-4	2
CCN(CC)C(=O)c1cn(-c2ccccc2)nc1-c1ccc2c(c1)OCCO2	1980*	1844	1746	6	5	9
Cc1ccc(S(=O)(=O)NCc2ccc3c(c2)cc(C)n3C)cc1	2007*	.	.	2	6	8
Fc1ccccc1CSc1nc2ncc(Br)cc2[nH]1	1920	.	.	7	24*	3
FC(F)(F)c1cccc(NC(=S)NCc2ccc(Cl)cc2)c1	1667	1768	2072*	6	3	6
CCOC(=O)CCS(=O)(=O)c1nc(-c2ccccc2)cc(C(F)(F)F)n1	1475	.	.	13	15	15
O=C(NCc1cccnc1)C(=O)NCC1OCCCN1S(=O)(=O)c1ccccc1 (configuration not stated)	1497	1861	1553	-1	0	7
CCOC(=O)c1ccccc1NC(=O)c1cn(-c2ccc(C)c(C)c2)c(=O)c2ccccc12	3144*	1817	1904	9	130*	-1
CCOC(=O)c1oc2ccc(S(=O)(=O)N3CCC(C)CC3)cc2c1C	1625	.	.	15	-1	46*
CCOc1ccc(-c2csc(NNC3=NCCCCC3)n2)cc1	1444	2430*	1370	5	5	23*
O=c1/c(=C/c2ccc(O)c([N+](=O)[O-])c2)sc2nc3ccccc3n12	1432	1575	1579	-1	6	-1
CC(=O)N[C@@H](C)C(=O)N1CCN(S(=O)(=O)c2ccc(Cl)cc2)CC1	1587	1844	1523	-1	5	12
C=CCN(CC=C)Cc1c(O)ccc2c1oc(=O)c1ccccc12	1879	.	.	20	20	21*
Cn1c(/C(C#N)=C(\O)COc2ccc3ccccc3c2)nc2ccccc21	2360*	1718	1562	-1	32*	-3
CCN(CC)c1ccc(CN2CCC(C(=O)NCc3ccc(C)cc3)CC2)cc1	1572	1667	1336	0	-12	-4
COC(=O)c1sc(NC(=S)NC(=O)c2ccccc2F)nc1C	2016*	2321*	1927	14	12	13
NC(=O)CSc1nc2scc(-c3ccco3)c2c(=O)n1-c1ccccc1	1825	.	.	5	15	15
COc1ccc(C(=O)N=c2sc3ccccc3n2C)cc1OC	1578	4952*	1605	4	-2	168*
Cc1ccc(S(=O)(=O)Nc2ccc(-c3csc(-c4ccccc4)n3)cc2)cc1	1791	2042	2149*	6	6	12
O=C(COC(=O)c1ccc(-c2nnc(-c3ccccc3)o2)cc1)c1ccccc1	2098*	2073	1850	3	15	5
SMILES	SRC2 TRFRET art	SRC1 TRFRET art	SRC3 TRFRET art	PPARg SRC3 recr	PPARg SRC2 recr	PPARg SRC-1 ag
OCC#CCSc1nnc(-c2ccc(Br)cc2)o1	1717	.	.	6	11	13
CSCCNC(C)=O	2040*	.	.	2	24*	-1
CCOc1ccc2c(c1)nc(SCC(=O)c1cccs1)n2C	1436	.	.	5	6	3
CCOC(=O)C1CCN(CCC(=O)Nc2ccc(C)c(C)c2)CC1	1537	2091	1352	3	-3	22*
Cc1ccc([N+](=O)[O-])cc1NC(=O)C(Sc1ccccc1)c1ccccc1 (configuration not stated)	1615	1783	1427	10	8	7
O=C(CSc1nnc(C2CC2)n1-c1ccccc1)NCCc1ccc(F)cc1	2046*	.	.	12	23*	0
COc1ccccc1OCc1nc2ccccc2[nH]1	1592	.	.	-6	23*	-3
CCCN1Cc2cccc(C(=O)Nc3ccc(-c4nc5ccccc5[nH]4)cc3)c2C1=O	1796	1871	1728	6	-1	4
COc1c(C(=O)Nc2ccc(Cc3ccncc3)cc2)ccc2ccccc12	1615	1812	1811	6	9	8
CNC(=S)N1N=C(c2ccccc2)CC1c1ccccc1Cl (configuration not stated)	1821	2109	2267*	12	14	13
CC(C)NC(=O)COC(=O)c1cccc(NS(=O)(=O)/C=C/c2ccccc2)c1	1606	1751	1709	3	22*	-2
NC(N)=Nc1nc(CSCC/C(N)=N/S(N)(=O)=O)cs1	1766	1933	1747	6	7	22*
COc1cc(C2C(C(=O)c3ccc(C)o3)=C(O)C(=O)N2c2cc(C)on2)ccc1O (configuration not stated)	1751	.	.	3	5	8
Cc1n[nH]c(C)c1CCc1nc2c3ccccc3nc(SCC(N)=O)n2n1	1450	.	.	5	0	0
Cc1ccc2nc(-c3ccc(SCC(=O)O)nc3)[nH]c2c1	1849	.	.	12	7	11
CCN(CC)c1ccc(C=Nc2ccccc2)c(O)c1	1517	.	.	10	6	-4
CN(C)CCN1C(=O)C(O)=C(C(=O)c2cc3ccccc3o2)C1c1ccccn1 (configuration not stated)	1299	.	.	15	-6	5
COc1ccc(OCC(=O)Nc2cccc3cccnc23)cc1	1763	2429*	1536	8	11	2
Cc1sc(NC(=O)CSC2=NCCS2)nc1-c1ccccc1	1486	.	.	7	3	-1
CCOC(=O)c1cnc(SCCN2CCOCC2)nc1N	1309	1721	1519	0	0	5
O=C(O)C1CCC(Cn2c(SCc3cc(=O)n4cc(Br)ccc4n3)nc3ccsc3c2=O)CC1 (configuration not stated)	1816	2198	2459*	14	5	11

Source: PubChem BioAssay (The Scripps Research Institute Molecular Screening Center)
